The results in this text go back to PubChem BioAssay (NCI).

Several values for one entry are separate records, joined by “and”; a condition that tells them apart may be missing. Equal values may be shown once. The panel holds about 83,000 compounds, 20% with a hit somewhere; the sample as a whole holds those more often.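 Testing used 96-well plates and a 48-hour single-concentration exposure. Example: -40 means 40% of the starting cells died.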 Activity calls are given as the source filed them. How the source made its calls: active means growth percent below 10; inactive means the rest.

The experiment concerns MDA-MB-468 breast. Briefly: NCI-60 one-dose screen, 48 h (100 = growth as untreated, 0 = no growth, -100 = all killed). To be noted: 10 µM unless noted.
For `O=C(O)CCCN1C(=O)/C(=C/c2cn(-c3ccccc3)nc2-c2ccc([N+](=O)[O-])cc2)SC1=S`, the growth is 73.5% (inactive).

For the molecule `CCn1ccnc1C(=O)/C=C/c1ccc(CC(=O)Nc2ccc(F)cc2)cc1`, the growth was -13.8% (active).

In the case of `Cc1ccc(/C=C/c2nn3c(-c4ccco4)nnc3s2)cc1`, the growth is 116% (inactive).

For `N=C(N)N=Nc1ccc(NN=C(N)N)cc1`, the growth is 103% (inactive).

In the case of `Cn1cc(-c2csc(-c3cn(CCNC(=O)OC(C)(C)C)c4ccccc34)n2)c2cccnc21`, the growth was 23.4% (inactive).

Regarding `O=C(CC1(O)C(=O)Nc2ccc(Br)cc21)c1ccc(Cl)cc1` (stereo not given), the growth is 100% (inactive).

Regarding `C=C1C(=O)O[C@H]2[C@H]1CC/C(COC(=O)c1cc3ccccc3o1)=C\CC[C@@]1(C)O[C@@H]21`, the growth is -71.2% (active).

As for `COc1ccc(/C(C#N)=C/c2cccc(OC)c2OC)cc1`, the growth is -19.3% (active).

For the molecule `Nc1nc(N)c2cc(Sc3ccc4ccccc4c3)ccc2n1`, the growth is 10.2% (inactive).

As to `COc1ccc(Oc2ccc(/C=N/NC(=O)CSc3nc4ccccc4c(=O)n3-c3ccc(Cl)cc3)cc2)cc1`, the growth was 66.8% (inactive).

`O=C1/C(=C/c2ccc(O)cc2)COc2ccc(-c3ccccc3)cc21`: the growth is 65% (inactive).

For `COc1ccc(C(=O)N2c3ccccc3Sc3ccccc32)c(C(F)(F)F)c1`, the growth was 29.7% (inactive).

For `CCN(CC)CCNC(=O)C(F)(F)C(F)(F)C(F)(F)F`, the growth was 105% (inactive).

`CC(C)N(C(=O)c1ccccc1)C(C)C`: the growth is 86.2% (inactive).

As for `O=C1C=Cc2ccccc2/C1=C/c1[nH]c(=O)[nH]c1O`, the growth was 41.5% (inactive).

Turning to `O=C1c2ccccc2C(=O)c2c(NCCN=Cc3ccccc3O)cccc21`, the growth was 43.8% (inactive).

Consider `C[C@H]1[C@H](C)CC[C@]2(C(=O)OCCOCCOCC[P+](c3ccccc3)(c3ccccc3)c3ccccc3)CC[C@]3(C)C(=CC[C@@H]4[C@@]5(C)CC[C@H](OC(=O)C(Cl)Cl)C(C)(C)[C@@H]5CC[C@]43C)[C@H]12`, for which the growth was -21.5% (active).

Turning to `COc1ccccc1CNc1nc(N)nc2[nH]c3ccc(O)cc3c12`, the growth was 45.2% (inactive).

As for `Cc1cc(N(CCNc2ccnc3cc(Cl)ccc23)Cc2ccco2)nc(Cl)n1`, the growth is -33.5% (active).

Regarding `Nc1cc(C(=O)O)[nH]c(=S)n1`, the growth is 95.3% (inactive).

For `Cc1cc(=O)n2nnc3cc(Cl)c(Cl)cc3n12`, the growth was 67% (inactive).

As for `CCOC(=O)c1c(N)c(C#N)cn1Cc1ccc(Cl)cc1Cl`, the growth was 45.2% (inactive).

`CSc1ccc(-c2n[nH]nc2-c2cc3ccccc3s2)cc1`: the growth is 54% (inactive).

As for `N#Cc1ccc(NC(=O)Nc2cccc(C#N)c2)cc1`, the growth was 46.5% (inactive).

For `NCCOc1ncccc1/C=C1\C2C=CC=CC2C2C=CC(F)=CC12` (stereo not given), the growth is -7.18% (active).

Regarding `CCOC(=O)C1=C(C)NC(SCc2cc(=O)oc3ccc(F)cc23)=N[C@@H]1c1cccc2ccccc12`, the growth was 113% (inactive).

With `CC(=O)N[C@@H](CNC(=O)c1cc(NC(=O)c2cc(NC(=O)c3cc(NC(=O)c4nccn4C)cn3C)cn2C)cn1C)CC(=O)Nc1cn(C)c(C(=O)Nc2cc(C(=O)Nc3cc(C(=O)Nc4cc(C(=O)NCCCN(C)CCCNC(=O)c5cccc(C(=O)O)c5)n(C)c4)n(C)c3)n(C)c2)n1`, the growth was 71.5% (inactive).

Consider `Cc1ccc(C)c(CCO)c1`, for which the growth is 93.5% (inactive).

On to `O=C(Nc1cccc(Cl)c1)c1cc(N=Nc2ccc([N+](=O)[O-])cc2Cl)ccc1O`, for which the growth was 67.8% (inactive).

As to `Clc1ccc(SSc2ccc(Cl)cc2)cc1`, the growth was 95.7% (inactive) and 95.5% (inactive).

Regarding `CC(C)(C)NC(=O)C(OC(=O)c1cccc(Cl)c1)c1ccc(Cl)cc1` (stereo not given), the growth was 87.9% (inactive).

With `COc1ccc(C(=O)C(C#N)c2cc(OC)c(OC)c(OC)c2)cc1` (stereo not given), the growth is 102% (inactive).

As for `CCOc1ccc2nc(-c3cccc(OCC(=O)NC(C)C)c3)nc(Nc3ccc(-c4cn[nH]c4)cc3)c2c1`, the growth was 21% (inactive).

For the molecule `C=C1C(=O)O[C@H]2[C@H]1CC/C(COC(=O)NCc1ccc(Cn3c(=O)sn(-c4ccc(I)cc4)c3=O)cc1)=C\CC[C@@]1(C)O[C@@H]21`, the growth is 29.6% (inactive).

Take `CCOc1ccc(/C=C/C=N/NC(N)=S)cc1`: the growth is 80.2% (inactive).

As to `CN(C)c1ccc(/C=C/c2sc3ccc4ccccc4c3[n+]2C)cc1`, the growth was -86.4% (active).

For the molecule `O=C(Nc1ccc(N2CCNCC2)cc1)c1[nH]ncc1Nc1ncnc2sc3c(c12)CCC3`, the growth was -83.5% (active).

Turning to `c1ccc2cc(C[n+]3ccn(CCCCCCCCCCCCn4cc[n+](Cc5ccc6ccccc6c5)c4)c3)ccc2c1`, the growth was -81.7% (active).

For the molecule `CCc1nc2c(=O)[nH]cnc2o1`, the growth was 90.8% (inactive).

As to `COc1cnc2c(c1)C(=O)c1c-2n(CCCNC(C)C)c(=O)c2cc(F)ccc12`, the growth was -63.6% (active).
